These results are taken from article PMC4336329 (PLoS ONE, 2015).

Screen size: about 310,000 compounds; about 14,000 (4.5%) showed an effect of 50% or more. The effect is printed as a negative number. This is one part of a sample in which strong results are shown more often than they occur.
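Also: peak tail current of the secondary pulse compared with the same well before compound.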

Sequence of human ether-à-go-go-related gene (hERG) potassium channel (Q12809 whole entry, looked up): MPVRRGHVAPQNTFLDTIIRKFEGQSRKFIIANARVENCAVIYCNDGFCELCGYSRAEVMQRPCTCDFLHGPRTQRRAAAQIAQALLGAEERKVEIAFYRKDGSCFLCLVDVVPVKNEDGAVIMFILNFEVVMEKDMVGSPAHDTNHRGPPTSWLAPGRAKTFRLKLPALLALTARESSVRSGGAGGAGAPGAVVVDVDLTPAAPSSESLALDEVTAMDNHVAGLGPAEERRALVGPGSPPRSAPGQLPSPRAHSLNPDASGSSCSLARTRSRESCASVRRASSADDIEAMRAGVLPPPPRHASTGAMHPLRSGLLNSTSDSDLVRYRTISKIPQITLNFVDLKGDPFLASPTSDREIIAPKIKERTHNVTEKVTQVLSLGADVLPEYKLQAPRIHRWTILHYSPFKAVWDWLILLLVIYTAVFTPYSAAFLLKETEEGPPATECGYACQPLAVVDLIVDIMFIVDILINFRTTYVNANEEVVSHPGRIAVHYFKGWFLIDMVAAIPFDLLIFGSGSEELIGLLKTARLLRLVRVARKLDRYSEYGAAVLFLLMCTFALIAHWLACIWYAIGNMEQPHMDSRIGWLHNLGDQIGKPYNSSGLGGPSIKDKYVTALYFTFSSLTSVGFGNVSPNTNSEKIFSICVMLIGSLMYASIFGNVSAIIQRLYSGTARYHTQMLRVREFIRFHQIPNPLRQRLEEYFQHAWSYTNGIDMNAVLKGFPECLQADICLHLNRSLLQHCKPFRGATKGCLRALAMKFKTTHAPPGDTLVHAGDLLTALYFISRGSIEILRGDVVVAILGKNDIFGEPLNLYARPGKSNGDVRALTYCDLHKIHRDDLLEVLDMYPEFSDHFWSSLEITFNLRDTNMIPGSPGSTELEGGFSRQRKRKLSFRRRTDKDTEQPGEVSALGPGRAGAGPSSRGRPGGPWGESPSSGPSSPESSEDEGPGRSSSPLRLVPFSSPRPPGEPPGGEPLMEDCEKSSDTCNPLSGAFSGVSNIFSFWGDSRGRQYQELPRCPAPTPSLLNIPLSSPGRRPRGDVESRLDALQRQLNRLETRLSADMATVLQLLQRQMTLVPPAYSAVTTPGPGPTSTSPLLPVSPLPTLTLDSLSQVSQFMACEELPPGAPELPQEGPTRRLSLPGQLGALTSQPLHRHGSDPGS

The test concerns the target human ether-à-go-go-related gene (hERG) potassium channel (human, UniProt Q12809). The test can be described thus: primary screen, population patch clamp on CHO cells stably expressing hERG; higher = less effect of the substance.
For `Cc1ccc(C(CNC(=O)c2ccco2)N2CCN(C)CC2)cc1` (centres unmarked), the “hERG current change (%, negative = inhibition) at 10uM” value was -11.1%.

Consider `O=c1cc(CCl)nc2sc3ccccc3n12`, for which the “hERG current change (%, negative = inhibition) at 10uM” value came to 8.04%.

`CCCCCOc1ccc(/C(C)=N/NC2=NCCN2)cc1`: the “hERG current change (%, negative = inhibition) at 10uM” value came out at -39.8%.

With `O=C(COc1ccccc1Cl)N1CCN(c2ccc(F)cc2)CC1`, the “hERG current change (%, negative = inhibition) at 10uM” value is on record as -6.04%.

`COCCn1c(SCC(=O)Nc2sc(C)c(C)c2C#N)nnc1-c1ccc(OC)cc1`: the “hERG current change (%, negative = inhibition) at 10uM” value is given as -52.1%.

For the molecule `CN1/C(=C/C=C(C#N)C#N)C=Cc2ccccc21`, the “hERG current change (%, negative = inhibition) at 10uM” value is reported as 11.5%.

On to `COc1ccc(C(=O)CSc2nnc(CN3CCCC3)n2-c2ccc(F)cc2)c(OC)c1`, for which the “hERG current change (%, negative = inhibition) at 10uM” value is -23%.

On to `O=[N+]([O-])c1ccc(N2CCN(C(=S)NCc3ccc(Cl)cc3)CC2)cc1`, for which the “hERG current change (%, negative = inhibition) at 10uM” value is recorded as -8.05%.

Take `COC(=O)c1ccccc1C(=O)N1CCCC(C(=O)c2ccc(OC)c(OC)c2)C1` (centres unmarked): the “hERG current change (%, negative = inhibition) at 10uM” value was 4.47%.

For `Cc1cc(C)c(C#N)c(N2CCCC2)n1`, the “hERG current change (%, negative = inhibition) at 10uM” value is reported as 5.67%.

Regarding `COc1ccc2c(c1)CCCN2C(N)=O`, the “hERG current change (%, negative = inhibition) at 10uM” value is 17.4%.

As for `O=C(NCc1ccco1)/C(=C\C=C\c1ccccc1)NC(=O)c1ccccc1Br`, the “hERG current change (%, negative = inhibition) at 10uM” value was -70.5%.

With `COCCn1c(SCCCC(=O)c2ccc(Br)cc2)nnc1-c1ccncc1`, the “hERG current change (%, negative = inhibition) at 10uM” value is reported as -60.7%.

As for `CCc1c(C)nc2ncnn2c1N1CCC(C(=O)N2CCN(c3ccc(F)cc3)CC2)CC1`, the “hERG current change (%, negative = inhibition) at 10uM” value is -67.9%.

As to `C=CCn1c(SCC(=O)N(CC)C2CCS(=O)(=O)C2)nc2cc(C(=O)O)ccc2c1=O` (centres unmarked), the “hERG current change (%, negative = inhibition) at 10uM” value is on record as 5.01%.

As to `CN(C)c1nc(-c2cccnc2)nc(-c2ccccc2)c1C#N`, the “hERG current change (%, negative = inhibition) at 10uM” value was 10.3%.

Take `CC(C)Oc1cccc(C(=O)C2CCCN(Cc3cnn(C(C)C)c3)C2)c1` (centres unmarked): the “hERG current change (%, negative = inhibition) at 10uM” value came out at -36.3%.

Regarding `Cc1ccc(SCc2nc3ncccn3c2Br)cc1`, the “hERG current change (%, negative = inhibition) at 10uM” value was -68%.

In the case of `Cc1cc2nc3n(c2cc1C)CC1CC(C(=O)NCc2ccco2)N(C)C31` (centres unmarked), the “hERG current change (%, negative = inhibition) at 10uM” value is reported as -29%.

In the case of `OCC1(CCc2ccccc2)CCN(Cc2ccccc2Cl)CC1`, the “hERG current change (%, negative = inhibition) at 10uM” value is -86%.

As to `COC(CNC(=O)CCc1c(C)nc2c(-c3ccc(F)cc3)c(C)nn2c1C)OC`, the “hERG current change (%, negative = inhibition) at 10uM” value is listed as -21.8%.

For `CN(C)C1(CNC(=O)CC(NC(=O)c2ccccc2Cl)c2ccccc2)CCCCC1` (centres unmarked), the “hERG current change (%, negative = inhibition) at 10uM” value was -31.3%.

Regarding `CCOC(=O)c1c(NC(=O)CN2CCCc3ccccc32)sc(C(C)=O)c1C`, the “hERG current change (%, negative = inhibition) at 10uM” value is listed as 5.24%.

As to `CCOc1ccc(OCC)c(NC(=O)CN(c2ccc(C)cc2)S(=O)(=O)c2c(C)noc2C)c1`, the “hERG current change (%, negative = inhibition) at 10uM” value is reported as 3.31%.

Turning to `CCOC(=O)C1CCN(Cc2ccc(OC)c(OCc3ccccc3)c2)CC1`, the “hERG current change (%, negative = inhibition) at 10uM” value is reported as -38.3%.

Regarding `COc1ccc(CCn2c(=N)c(C(=O)NCCN3CCOCC3)cc3c(=O)n4ccccc4nc32)cc1OC`, the “hERG current change (%, negative = inhibition) at 10uM” value was found to be -32.5%.

Take `CCN(CC)CCn1c2c(c(SCC(=O)Nc3nc4ccccc4s3)nc1=O)CCCC2`: the “hERG current change (%, negative = inhibition) at 10uM” value is recorded as -60.2%.

With `Cc1cccc(-c2nc(CS(=O)CC(=O)N3CC(C)CC(C)C3)c(C)o2)c1` (centres unmarked), the “hERG current change (%, negative = inhibition) at 10uM” value is recorded as -25.3%.

For `Nc1nc(N)nc(-c2cc(C(F)(F)F)ccc2Cl)n1`, the “hERG current change (%, negative = inhibition) at 10uM” value is given as 11.9%.

For the molecule `COc1ccccc1NC(=O)CSc1ccc2nnc(-c3cccnc3)n2n1`, the “hERG current change (%, negative = inhibition) at 10uM” value is -57%.

Turning to `Cc1ccc(Cc2c(C)nc3nc(SCC(=O)NCCCN4CCCCCC4)nn3c2C)cc1`, the “hERG current change (%, negative = inhibition) at 10uM” value was -54.8%.

For the molecule `CCc1ccc(CN2CCC(Oc3ccc(C(=O)N4CCCCC4)cc3)CC2)cc1`, the “hERG current change (%, negative = inhibition) at 10uM” value is listed as -78.4%.

Turning to `COCCn1c(C)cc(C(=O)COc2ccc(N(C)S(=O)(=O)c3ccc(C)cc3)cc2)c1C`, the “hERG current change (%, negative = inhibition) at 10uM” value is -19.9%.

`CCCn1c2ccccc2c2cc(C(=O)O)ccc21`: the “hERG current change (%, negative = inhibition) at 10uM” value is recorded as 6.24%.

With `O=[N+]([O-])c1ccc(S(=O)(=O)Nc2ccc3c(c2)OCCO3)cc1`, the “hERG current change (%, negative = inhibition) at 10uM” value was determined as 3.95%.

In the case of `NC(=O)NC(CC(=O)N1CCc2ccccc2C1)c1ccc(Cl)cc1` (centres unmarked), the “hERG current change (%, negative = inhibition) at 10uM” value is listed as 2.09%.

For `C/C(=N\NC(=O)CN(c1ccc(C)cc1)S(C)(=O)=O)c1cccs1`, the “hERG current change (%, negative = inhibition) at 10uM” value is -8.31%.

In the case of `CCOCCCNC(=O)c1ccc2c(c1)ncn2-c1ccccc1OC`, the “hERG current change (%, negative = inhibition) at 10uM” value is -4.39%.

Take `COc1ccccc1CN1CCc2c([nH]c3ccccc23)C1`: the “hERG current change (%, negative = inhibition) at 10uM” value is reported as -23%.

As to `FC(F)(F)c1cccc(N2CCN(Cc3cccnc3)CC2)c1`, the “hERG current change (%, negative = inhibition) at 10uM” value is given as -8.03%.

Take `O=C(CCN1CCN(c2ccccc2)CC1)Nc1ccc(Cl)cc1`: the “hERG current change (%, negative = inhibition) at 10uM” value is listed as -17.9%.

Consider `CC(NC(=O)Cn1cnnn1)C12CC3CC(CC(C3)C1)C2` (centres unmarked), for which the “hERG current change (%, negative = inhibition) at 10uM” value is recorded as 7.75%.

Regarding `O=C(CSc1nnc(Nc2ccccc2F)s1)Nc1cccc(S(=O)(=O)N2CCCCC2)c1`, the “hERG current change (%, negative = inhibition) at 10uM” value is -6.58%.

As for `O=C(CCN1CCN(c2ccc(Cl)cc2)CC1)Nc1nccs1`, the “hERG current change (%, negative = inhibition) at 10uM” value was -13.3%.

`CN(CCc1ccccn1)C1CCCN(S(=O)(=O)c2ccc(F)c(Cl)c2)C1` (centres unmarked): the “hERG current change (%, negative = inhibition) at 10uM” value was found to be -48%.

`CC1CCCCC1NC(=O)c1nnc(Cc2ccc(Cl)cc2)o1` (centres unmarked): the “hERG current change (%, negative = inhibition) at 10uM” value is -9.72%.

Regarding `COc1ccc(C)c2sc(N(CCCN(C)C)C(=O)c3ccc(S(=O)(=O)N4CCc5ccccc5C4)cc3)nc12.Cl`, the “hERG current change (%, negative = inhibition) at 10uM” value was determined as 9.73%.

Consider `Cn1cnc(S(=O)(=O)NC2CCN(Cc3c(F)cccc3Cl)CC2)c1`, for which the “hERG current change (%, negative = inhibition) at 10uM” value is listed as -18.6%.

On to `COc1cc(/C=N\NC(=O)c2ccc(C)nc2)ccc1OC(=O)c1cccc(F)c1`, for which the “hERG current change (%, negative = inhibition) at 10uM” value is -8.51%.

In the case of `O=C(c1ccccc1O)N1CCOCC1`, the “hERG current change (%, negative = inhibition) at 10uM” value is reported as 3.51%.

For `Cc1ccc(C2c3[nH]c4ccccc4c3C[C@H]3C(=O)N(c4ccccc4C(=O)NCCCN4CCOCC4)C(=O)N23)cc1` (some centres unmarked), the “hERG current change (%, negative = inhibition) at 10uM” value is given as -54.6%.

Take `O=C(NCc1ccc(OC(F)(F)F)cc1)C1CC2Cn3c(nc4ccccc43)C2N1Cc1ccccc1` (centres unmarked): the “hERG current change (%, negative = inhibition) at 10uM” value is -62.1%.

As to `CC1CN(c2nn3c(=O)c4ccccc4nc3c3ccccc23)CC(C)O1` (centres unmarked), the “hERG current change (%, negative = inhibition) at 10uM” value is given as -25.7%.

On to `CCN(CC)CCN(C(=O)c1ccc2ccccc2c1)c1nc2cc3c(cc2s1)OCO3.Cl`, for which the “hERG current change (%, negative = inhibition) at 10uM” value is -38.6%.

In the case of `CCOc1ncccc1C(=O)Nc1ccc(S(=O)(=O)Nc2nc(C)cc(C)n2)cc1`, the “hERG current change (%, negative = inhibition) at 10uM” value worked out at 2.16%.

Take `CCn1cc(CN2CCCC(C(=O)Nc3cccc(-c4cc5ccccc5[nH]4)c3)C2)c(C)n1` (centres unmarked): the “hERG current change (%, negative = inhibition) at 10uM” value is -14.4%.
